Reference: PubChem BioAssay AID602142 (NMMLSC, 2011)
Some of the results follow. A number with no mark means an inactive call. No rule for the calls is given here.

molecular target: Lethal factor (Bacillus anthracis) (UniProt P15917); test: Bacillus anthracis LF protease inhibitors, confirmation, biochemical, multiplex microsphere, cherry pick 1 (AID 602142); settings: multiplex microsphere protease cleavage assay, at 10 µM, active compounds read high
Sequence (P15917 whole entry, looked up): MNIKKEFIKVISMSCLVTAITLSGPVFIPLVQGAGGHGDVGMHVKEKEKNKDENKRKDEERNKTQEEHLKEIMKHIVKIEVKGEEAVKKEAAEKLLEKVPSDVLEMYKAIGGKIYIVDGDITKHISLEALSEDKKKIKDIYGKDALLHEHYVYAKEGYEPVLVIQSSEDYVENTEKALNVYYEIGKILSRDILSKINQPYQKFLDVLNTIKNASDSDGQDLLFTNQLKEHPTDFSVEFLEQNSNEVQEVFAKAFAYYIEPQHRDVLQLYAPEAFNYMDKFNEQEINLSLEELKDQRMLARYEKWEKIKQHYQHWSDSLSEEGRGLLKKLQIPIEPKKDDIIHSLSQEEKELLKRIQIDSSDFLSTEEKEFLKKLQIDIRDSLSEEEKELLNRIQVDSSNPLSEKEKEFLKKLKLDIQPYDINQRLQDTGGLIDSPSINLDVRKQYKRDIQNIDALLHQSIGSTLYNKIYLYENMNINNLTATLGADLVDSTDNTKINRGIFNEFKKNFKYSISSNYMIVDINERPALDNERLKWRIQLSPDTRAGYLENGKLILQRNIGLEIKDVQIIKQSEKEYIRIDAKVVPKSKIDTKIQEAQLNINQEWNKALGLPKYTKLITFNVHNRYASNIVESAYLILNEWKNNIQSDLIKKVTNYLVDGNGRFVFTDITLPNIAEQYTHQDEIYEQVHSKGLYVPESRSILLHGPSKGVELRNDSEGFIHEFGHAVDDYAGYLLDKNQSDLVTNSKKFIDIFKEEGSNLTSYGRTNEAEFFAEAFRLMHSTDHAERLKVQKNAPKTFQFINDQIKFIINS

SMILES | inhibition
Cc1ccc(C(=O)COc2cccc(NC(=O)c3ccco3)c2)cc1 | -1.8%
Cc1cc(S(=O)(=O)NC2CCCC2)ccc1-n1cnnn1 | -3.6%
COc1ccccc1-n1c(-c2cc(-c3ccco3)[nH]n2)n[nH]c1=S | 2.2%
Cc1onc(-c2ccccc2Cl)c1C(=O)NCCn1ccc2ccccc21 | 4.3%
CN(C(=O)c1ccccn1)c1nnc(-c2ccccn2)s1 | -4.3%
O=C(CN1CCCCCC1)Nc1c(Cl)cc(Cl)cc1Cl | 2.3%
CC1CCc2c(sc3nc4n(c(=O)c23)CCS4)C1 (configuration not stated) | 3.6%
O=C(Nc1nnc(CCc2ccccc2)s1)C1CCCO1 (configuration not stated) | 2.9%
CC1CCN(C(=O)c2ccc(S(=O)(=O)Cc3cc(F)ccc3F)c([N+](=O)[O-])c2)CC1 | 1.6%
Cc1cccc2cc3c(N)c(C(=O)N4CCCc5ccccc54)sc3nc12 | 13.6%
CN1CCN(c2ccc(NC(=O)c3ccccc3)cc2)CC1 | 4.8%
COc1cc(C(=O)NCc2ccc3c(c2)cc(C)n3C)cc(OC)c1OC | -4%
Clc1ccc(-c2ncc3ccccn23)c(Cl)c1 | 2.1%
COc1ccc(Br)cc1CNCCc1cccc(Cl)c1 | 3.2%
CC(C)Cc1nnc(NC(=O)CCC(=O)Nc2ccc3cn[nH]c3c2)s1 | -2.6%
CCOCC(=O)NCc1ccc2c(c1)cc(C)n2C | -1%
CCOCCn1c(-c2ccccc2)nc2ccccc21 | -0.9%
